Source: PubChem (Johns Hopkins Ion Channel Center)
In the library only some 1.6% were active in any assay of this set; here they are far more common.
KCNQ2 enhance: KCNQ2 (rat) channel potentiation | CHO-K1 KCNQ2, FluxOR thallium flux fluorescence; hits give high values | AID 2239 | O88943 | B-score at 10 µM | 310,000 tested, 0.54% active;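 active = fluorescence ratio B-score at least 3 SD of library B-scores, with initial fluorescence B-score within 3 of them, cut at about 5.3 in these data; same plate scores as AID 2156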;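 note: B-score of peak minus minimum over baseline fluorescence ratio after K+ and Tl+ stimulus; positive B-score means potentiation of KCNQ2 with more thallium influx and brighter signal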
KCNQ2 inh: inhibitors of rat KCNQ2 potassium channel; O88943; CHO-K1 KCNQ2, FluxOR thallium flux, 20 min; hits give low values; B-score at 10 µM; 310,000 tested, 1.1% active;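 active = fluorescence ratio B-score at most minus 3 library SDs, with starting brightness B-score within 2 library SDs, cut at about -5.5 in these data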
Kir21 confirm: confirmation of mouse Kir2.1 potassium channel inhibitors; Tl flux remaining, % of negative control (hits give low values), % at 10 µM; shares compounds with KCNQ2 enhance; Kir2.1-expressing cells, FluxOR thallium flux fluorescence; hits give low values; 2,300 tested, 41% active;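 active = Primary-screen hit whose thallium flux fell at least 3 control SD below untreated wells in both duplicates, with normal baseline fluorescence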;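 note: 0% = blank wells without stimulus and 100% = stimulated no-compound controls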
HEK293 ctr: counter-screen for Kir2.1 inhibitors: effect in parental HEK293 cells; 2,300 tested, 19% active; shares compounds with KCNQ2 enhance; FluxOR signal as % of negative control (100 = no effect), % at 10 µM; FluxOR thallium flux fluorescence; 0% = unstimulated blank wells;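 active = dye signal at least 3 control SD above or below untreated wells in both duplicates, raw fluorescence within 3, either direction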;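 note: percent is based on the flux ratio of peak minus minimum fluorescence over baseline F0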
CHO-K1 ctr: alters thallium flux in parental CHO-K1 cells, KCNQ2 counter-screen; shares compounds with KCNQ2 enhance; FluxOR thallium flux fluorescence; zero = vehicle mean+3SD, 100% = vehicle-minus-blank window; activity increase over 3SD of controls, % at 10 µM; 1,200 tested, 43% active;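 active = signal rise of at least 3 SD above the untreated control mean, in both duplicate wells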;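 note: counter screen of KCNQ2 potentiator hits so any rise reflects channel-independent effects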
KCNQ1 sel pot: tests whether KCNQ2 potentiators also act on human KCNQ1; 1,200 tested, 28% active; shares compounds with KCNQ2 enhance; CHO KCNQ1 stable, FluxOR thallium flux fluorescence; beyond 3SD, as % of vehicle-control signal; AID 2283; activation over 3SD threshold, % at 10 µM;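 active = fluorescence ratio rise of at least 3 SD of vehicle wells above their mean, in both replicate wells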;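 note: 0% = vehicle mean plus 3 SD and 100% = vehicle minus unstimulated blank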
KCNQ2 pot conf: confirmation of rat KCNQ2 potassium channel potentiators | AID 2287 | shares compounds with KCNQ2 enhance | 1,200 tested, 68% active | CHO-KCNQ2 cells, FluxOR thallium flux fluorescence | potentiation, less the hit threshold, % at 10 µM;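 active = fluorescence ratio rising 3 SD or more over the vehicle control mean in both replicates, plus primary screen hit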;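 note: peak minus minimum thallium fluorescence divided by baseline after K/Tl stimulus; 0% = vehicle mean plus 3 SD and 100% = vehicle minus unstimulated blank difference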
Kir21 spec: selectivity of KCNQ2 potentiators: effect on mouse Kir2.1. shares compounds with KCNQ2 enhance. HEK293 Kir2.1, FluxOR thallium flux fluorescence. 1,200 tested, 2% active. AID 2345. activity over 3SD threshold, % at 10 µM;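 active = fluorescence ratio rise of at least 3 SD above the vehicle-control mean, seen in both replicates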;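 note: 0% = vehicle mean plus 3 SD and 100% = vehicle minus no-stimulus blank window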
* = called active by the depositor; i = inactive; . = no result shown.

SMILES	KCNQ2 enhance	KCNQ2 inh	others
COc1ccccc1NC(=O)C(C)NC(c1ccccc1)c1ccccc1 (stereo not given)	1.4	i
COc1ccc(N(CC(=O)NCC2CCCO2)C(=O)CCC(=O)Nc2cc(C)on2)cc1OC (stereo not given)	0.19	i
C=CCn1c(=S)[nH]c2sc3c(c2c1=O)CCC3	2.5	i
COc1ccc(-n2c(-c3ccc(Br)cc3)c[n+]3c2CCc2ccccc2-3)cc1	.	i	Kir21 confirm=60%*;HEK293 ctr=74%*
Cc1ccc(S(=O)(=O)NCCSc2nnnn2-c2cc(C)ccc2C)cc1	0.86	i
COc1ccc(/C=N/NC(=O)CNC(=O)c2ccncc2)cc1	0.91	i
COc1ccc(CCNc2ncnc3[nH]ncc23)cc1OC	.	i
